Among the data in PubChem BioAssay (Tox21) are Potency values, retold here.

Results filed as inconclusive are left out. Calls of active or inactive are those of the source. Unless noted, calls follow the shape of the dose curve; as a rule, active = well fitted curve in the direction sought with a large enough effect in the repeat runs; inconclusive = weak or mixed curves; inactive = no such curve, though single readings can be large; an effect the other way counts as inactive or inconclusive.

Experiment [1] deals with Peroxisome proliferator-activated receptor delta (Homo sapiens) (UniProt Q03181). Nature of the experiment: qHTS assay to identify small molecule agonists of the peroxisome proliferator-activated receptor delta (PPARd) signaling pathway (AID 743212; calls by dose curve). A digest of the protocol:
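Beta-lactamase reporter readout: a ratiometric FRET signal from the LiveBLAzer substrate after 2 h at room temperature. Compound exposure at 37 °C in PPARδ-bla HEK293H cells driven by an upstream activator sequence.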
Background: Quantitative high-throughput screening tests each substance at several concentrations.

Experiment [2] is described as follows: qHTS assay to identify small molecule antagonists of the peroxisome proliferator-activated receptor delta (PPARd) signaling pathway - cell viability counter screen (AID 743213). Also: nearly all actives have a fitted effect of over 50% in size. Also: potency is read from the fitted curve at half-maximal effect. The procedure, abridged:
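Agonist-stimulated (L165041, 300 nM final) HEK293H PPARd UAS-bla cells are exposed to compounds for 17 h at 37 C, and ATP-based luminescence (CellTiter-Glo) from the same wells reports cytotoxicity.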

The target of experiment [3] is Peroxisome proliferator-activated receptor delta (Homo sapiens) (UniProt Q03181). The experiment is described as follows: qHTS assay to identify small molecule antagonists of the peroxisome proliferator-activated receptor delta (PPARd) signaling pathway (AID 743215; active = well fitted inhibition curve with a large enough effect in the signal ratio in the repeat runs, not every such curve was filed as active; the % refers to the signal ratio; also: potency is read from the fitted curve at half-maximal effect). A digest of the protocol: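 Plated HEK293H PPARd-bla cells rested 5 h at 37 C and 5% CO2. Compound, then agonist L165041 at 300 nM final, was added; 17 h at 37 C followed. Substrate loading, 2 h room temperature, fluorescence measured.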

In experiment [4] the target is Bile acid receptor (Homo sapiens) (UniProt Q96RI1). The experiment is described as follows: qHTS assay to identify small molecule antagonists of the farnesoid-X-receptor (FXR) signaling pathway (AID 743217; active = well fitted inhibition curve with a large enough effect in the signal ratio in the repeat runs, not every such curve was filed as active; the % refers to the signal ratio). The procedure, abridged:
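Screen of the Tox21 10K library in quantitative HTS format using FXR-UAS-bla HEK 293T reporter cells. Agonist chenodeoxycholic acid, 50 uM final, added with compounds; 16 h incubation at 37 °C; beta-lactamase FRET fluorescence measured.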

For experiment [5] the target is unchanged. The experiment is described as follows: qHTS assay to identify small molecule agonists of the farnesoid-X-receptor (FXR) signaling pathway (AID 743220; active = well fitted activation curve with a large enough effect in the signal ratio in the repeat runs, not every such curve was filed as active; the % refers to the signal ratio). The procedure, abridged:
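FXR-UAS-bla HEK 293T cells carrying a UAS-driven beta-lactamase reporter were plated for 5 h at 37C/5% CO2, then exposed to DMSO-dissolved Tox21 10K compounds for 16 h at 37C. A LiveBLAzer B/G FRET substrate was loaded for 2 h at room temperature before fluorescence reading.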

Experiment [6] addresses Vitamin D3 receptor (Homo sapiens) (UniProt P11473). The experiment is described as follows: qHTS assay to identify small molecule agonists of the vitamin D receptor (VDR) signaling pathway (AID 743222; calls by dose curve). The procedure, abridged:
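Fluorescence from cleaved LiveBLAzer B/G FRET substrate served as readout. VDR-bla cells had been treated 16 h at 37C with test compounds in DMSO, following a 4 h settling period, and substrate was loaded for 2 h at RT.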

Experiment [7] can be described thus: qHTS assay to identify small molecule antagonists of the vitamin D receptor (VDR) signaling pathway - cell viability counter screen (AID 743225). Also: nearly all actives have a fitted effect of over 50% in size. Also: potency is read from the fitted curve at half-maximal effect. A digest of the protocol:
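VDR-bla HEK 293T cells, 4 h pre-incubation at 37C, then compound plus 1-alpha,25-dihydroxyvitamin D3 (3 nM final) for 16 h. After the beta-lactamase FRET read, CellTiter-Glo was added to the same wells; luminescence after 30 min at room temperature.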

Experiment [8] can be described thus: qHTS assay to identify small molecule agonists of the NFkB signaling pathway - cell viability counter screen (AID 1159515; calls by dose curve; also: nearly all actives have a fitted effect of over 55% in size; also: potency is read from the fitted curve at half-maximal effect). The procedure, abridged:
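Parallel cytotoxicity counter screen in ME-180 cells carrying an NFkB-response-element beta-lactamase reporter, 2,000 cells/well. Compound exposure lasted 5 hr at 37 C, 5% CO2. Cell viability was quantified by CellTiter-Glo luminescence.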

Experiment [9] can be described thus: qHTS assay to identify small molecule agonists of the endoplasmic reticulum stress response signaling pathway (AID 1159516; active = well fitted activation curve with a large enough effect in the signal ratio in the repeat runs, not every such curve was filed as active; the % refers to the signal ratio). The procedure, abridged:
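Using a HeLa line with an ESRE-driven beta-lactamase gene, agonist activity was measured by FRET substrate fluorescence (460 and 530 nm emission) after cells were treated with compounds for 5 hr at 37 C and 5% CO2.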

The target in experiment [10] is Nuclear receptor ROR-gamma (Homo sapiens) (UniProt P51449). Nature of the experiment: qHTS assay to identify small molecule antagonists of the retinoid-related orphan receptor gamma (ROR-gamma) signaling pathway (AID 1159521; also: nearly all actives have a fitted effect of over 50% in size; also: potency is read from the fitted curve at half-maximal effect). The procedure, abridged:
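Tet-on RORγ CHO cells carrying a ROR response element–luciferase reporter were pretreated with compounds for 2 h, then induced with 1 uM (final) doxycycline hyclate for 16 h at 37 C. Antagonism was read as decreased ONE-Glo luminescence.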

Experiment [11] can be described thus: qHTS assay to identify small molecule agonists of the AP-1 signaling pathway - cell viability counter screen (AID 1159525; calls by dose curve; also: nearly all actives have a fitted effect of over 55% in size; also: potency is read from the fitted curve at half-maximal effect). A digest of the protocol:
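Intracellular ATP by Cell Titer Glo luminescence (30 min, RT) in the same ME-180 AP-1-bla wells after the 5 h compound exposure at 37 °C. Normalised to tetra n-octyl ammonium bromide and DMSO controls.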

Experiment [12] in a line: qHTS assay to identify small molecule agonists of the peroxisome proliferator-activated receptor delta (PPARd) signaling pathway - cell viability counter screen (AID 743211). Also: nearly all actives have a fitted effect of over 55% in size. Also: potency is read from the fitted curve at half-maximal effect. A digest of the protocol: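 PPARd-bla HEK293H cells (UAS-beta-lactamase reporter) were treated with compounds for 17 h at 37 C. Viability was then read in the same wells by CellTiter-Glo luminescence after 30 min at room temperature.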

A short description of experiment [13]: qHTS assay to identify small molecule agonists of the farnesoid-X-receptor (FXR) signaling pathway - cell viability counter screen (AID 743218). Also: nearly all actives have a fitted effect of over 45% in size. The procedure, abridged:
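Viability of FXR-bla HEK 293T cells is measured by ATP-based CellTiter-Glo luminescence following 16 h compound treatment at 37 C and a prior 2 h room-temperature beta-lactamase substrate step.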

A short description of experiment [14]: qHTS assay to identify small molecule antagonists of the farnesoid-X-receptor (FXR) signaling pathway - cell viability counter screen (AID 743221; active = well fitted cell-killing curve with a large enough effect in the repeat runs, not every such curve was filed as active; also: nearly all actives have a fitted effect of over 50% in size). The procedure, abridged: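 FXR-UAS-bla HEK 293T cells were treated with test compounds plus chenodeoxycholic acid (50 uM final) for 16 h at 37 C. Cell viability in the same wells was then read as CellTiter-Glo luminescence after 30 min at room temperature.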

Experiment [15] concerns the target Vitamin D3 receptor (Homo sapiens) (UniProt P11473). The experiment is described as follows: qHTS assay to identify small molecule antagonists of the vitamin D receptor (VDR) signaling pathway (AID 743223; active = well fitted inhibition curve with a large enough effect in the signal ratio in the repeat runs, not every such curve was filed as active; the % refers to the signal ratio). The procedure, abridged:
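VDR-bla cells were plated, incubated 4 h at 37C, then given compound and 1alpha,25-dihydroxyvitamin D3 (3 nM final). After 16 h at 37C, LiveBLAzer B/G FRET substrate was added for 2 h at room temperature and fluorescence read.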

A short description of experiment [16]: qHTS assay to identify small molecule agonists of the vitamin D receptor (VDR) signaling pathway - cell viability counter screen (AID 743224). A digest of the protocol: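 Compounds were pin-transferred onto VDR-bla cells plated 4 h earlier; following 16 h incubation at 37C, cell viability was quantified by CellTiter-Glo luminescence after 30 min at room temperature.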

Experiment [17] can be described thus: qHTS assay to identify small molecule antagonists of the retinoid-related orphan receptor gamma (ROR-gamma) signaling pathway - cell viability counter screen (AID 1159520). Also: nearly all actives have a fitted effect of over 50% in size. The procedure, abridged:
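Cytotoxicity was read from cellular ATP (CellTiter-Glo luminescence) after 16 hr at 37 C with 1 uM doxycycline induction. The inducer was added 2 hr after compound transfer to Tet-on ROR gamma CHO cells.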

Experiment [18] can be described thus: qHTS assay to identify small molecule agonists of the AP-1 signaling pathway (AID 1159526; calls by dose curve).
The target of experiment [19] is Retinoic acid receptor RXR-alpha (Homo sapiens) (UniProt P19793). The experiment is described as follows: qHTS assay to identify small molecule agonists of the RXR signaling pathway (AID 1159527; calls by dose curve; also: nearly all actives have a fitted effect of over 35% in size). The procedure, abridged:
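GeneBLAzer RXR-alpha-UAS-bla HEK 293T cells in medium with 2% charcoal-stripped FBS, pre-incubated 5 hr at 37 C, then exposed to compounds 16 hr. Beta-lactamase reporter read by FRET substrate, 2 hr room temperature, 460/530 nm emission.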

Chain of Vitamin D3 receptor (Homo sapiens) (P11473 whole entry, looked up): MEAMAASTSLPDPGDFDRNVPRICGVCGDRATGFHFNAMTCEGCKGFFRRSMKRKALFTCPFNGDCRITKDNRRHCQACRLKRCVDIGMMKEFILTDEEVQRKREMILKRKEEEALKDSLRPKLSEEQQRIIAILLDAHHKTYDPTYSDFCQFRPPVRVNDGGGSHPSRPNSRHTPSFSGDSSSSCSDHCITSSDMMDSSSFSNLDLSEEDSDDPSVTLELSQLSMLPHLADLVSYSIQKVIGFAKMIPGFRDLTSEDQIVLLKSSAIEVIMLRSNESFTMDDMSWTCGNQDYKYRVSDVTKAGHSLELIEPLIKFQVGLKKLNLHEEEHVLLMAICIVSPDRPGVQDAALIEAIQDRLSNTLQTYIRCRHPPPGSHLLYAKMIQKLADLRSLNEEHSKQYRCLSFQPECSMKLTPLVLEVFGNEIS
Chain of Bile acid receptor (Homo sapiens) (Q96RI1 whole entry, looked up): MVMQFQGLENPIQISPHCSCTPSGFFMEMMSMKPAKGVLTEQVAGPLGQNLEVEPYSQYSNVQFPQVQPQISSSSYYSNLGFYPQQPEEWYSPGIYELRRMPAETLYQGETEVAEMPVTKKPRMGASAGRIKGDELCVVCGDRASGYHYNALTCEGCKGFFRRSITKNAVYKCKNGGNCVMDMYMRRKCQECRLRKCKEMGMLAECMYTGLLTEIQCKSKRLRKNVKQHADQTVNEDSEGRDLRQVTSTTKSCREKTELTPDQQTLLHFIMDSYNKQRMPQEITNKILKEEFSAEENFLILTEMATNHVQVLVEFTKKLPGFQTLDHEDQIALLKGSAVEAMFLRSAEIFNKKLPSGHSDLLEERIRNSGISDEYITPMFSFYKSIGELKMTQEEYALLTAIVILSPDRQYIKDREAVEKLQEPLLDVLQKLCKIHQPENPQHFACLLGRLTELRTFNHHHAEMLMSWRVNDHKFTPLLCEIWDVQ
Chain of Retinoic acid receptor RXR-alpha (Homo sapiens) (P19793 whole entry, looked up): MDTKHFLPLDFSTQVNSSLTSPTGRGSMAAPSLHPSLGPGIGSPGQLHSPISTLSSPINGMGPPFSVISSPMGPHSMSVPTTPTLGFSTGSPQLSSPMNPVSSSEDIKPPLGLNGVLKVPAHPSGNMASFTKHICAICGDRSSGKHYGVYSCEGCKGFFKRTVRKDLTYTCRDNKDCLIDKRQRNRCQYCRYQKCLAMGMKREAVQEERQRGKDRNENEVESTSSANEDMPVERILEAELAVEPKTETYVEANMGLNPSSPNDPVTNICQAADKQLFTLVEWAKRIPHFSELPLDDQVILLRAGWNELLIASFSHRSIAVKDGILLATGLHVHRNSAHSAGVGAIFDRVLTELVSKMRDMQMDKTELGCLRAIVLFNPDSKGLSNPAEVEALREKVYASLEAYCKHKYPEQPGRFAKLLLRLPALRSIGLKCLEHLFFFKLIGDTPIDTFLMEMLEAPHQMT
Chain of Peroxisome proliferator-activated receptor delta (Homo sapiens) (Q03181 whole entry, looked up): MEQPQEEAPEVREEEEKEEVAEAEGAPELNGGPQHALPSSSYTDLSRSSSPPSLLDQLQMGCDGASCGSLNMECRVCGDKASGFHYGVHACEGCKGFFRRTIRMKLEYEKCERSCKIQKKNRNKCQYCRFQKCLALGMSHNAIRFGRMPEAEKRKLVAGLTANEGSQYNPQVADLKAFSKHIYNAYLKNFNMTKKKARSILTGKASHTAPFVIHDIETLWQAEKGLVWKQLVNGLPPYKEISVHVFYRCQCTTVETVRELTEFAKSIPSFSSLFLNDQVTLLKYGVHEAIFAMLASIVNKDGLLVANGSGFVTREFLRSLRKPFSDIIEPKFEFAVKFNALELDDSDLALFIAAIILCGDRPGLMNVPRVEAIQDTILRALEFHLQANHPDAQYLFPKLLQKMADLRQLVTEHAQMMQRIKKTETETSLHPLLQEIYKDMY

As to `CCN(CC)C(=O)c1cc(S(=O)(=O)Cc2ccccc2)c(N2CCC(c3ccccc3)CC2)cc1N(CC)CCN(C)C`, the Potency result in experiment [1], in experiment [4], in experiment [5], in experiment [6] and in experiment [9] was “inactive” in each case. In addition, the Potency is 6.84 µM (active) in [2]; 17.2 µM (active) in experiment [3]; 17.2 µM (active) in [7]; 21.6 µM (active) in [8]; 21.4 µM (active) in experiment [10]; 17.2 µM (active) in experiment [11].

For the compound `CC(=O)CC(=O)Nc1ccc(S(=O)(=O)O)cc1`, the Potency entry in experiment [12], in experiment [1], in [2], in experiment [3], in experiment [13] and in experiment [14] was “inactive” in each case. Further, the Potency entry in [6], in experiment [15], in [16], in experiment [7], in [8] and in experiment [9] was “inactive” in each case. Moreover, the Potency entry in experiment [17], in [18] and in experiment [19] was “inactive” each time.

As for `O=C(Nc1ccc2c(O)c(N=Nc3ccc(N=Nc4ccc(S(=O)(=O)O)cc4)cc3)c(S(=O)(=O)O)cc2c1)c1ccccc1`, the Potency entry in [2], in experiment [13], in experiment [14], in [15], in experiment [16] and in experiment [7] was “inactive” each time. For the same compound, the Potency result in experiment [8], in experiment [9], in experiment [11] and in [19] was “inactive” throughout.

For `CC(C)CCCCCOC(=O)CCS`, the Potency entry in [12], in experiment [1], in experiment [3], in experiment [13], in [14] and in [6] was “inactive” each time. The Potency entry in [15], in experiment [16], in [7], in experiment [8], in [9] and in [17] was “inactive” throughout. For the same compound, the Potency entry in [18] was “inactive”.

Take `CCC(CC)C(C)CCOC(C)=O` (stereo not given): the Potency result in [12], in experiment [1], in experiment [2], in experiment [3], in experiment [6] and in [15] was “inactive” throughout. The Potency entry in experiment [16], in experiment [7], in experiment [8], in experiment [9], in experiment [10] and in experiment [11] was “inactive” throughout. Further, the Potency result in experiment [18] and in experiment [19] was “inactive” each time.

In the case of `CC1(C)CC(O)CC(C)(C)N1`, the Potency result in [12], in experiment [1], in experiment [3], in experiment [13], in experiment [14] and in experiment [7] was “inactive” throughout. For the same compound, the Potency result in experiment [8], in experiment [9], in experiment [10], in experiment [11], in experiment [18] and in experiment [19] was “inactive” throughout.

Consider `CC1(C)[C@@H](O)CC[C@]2(C)[C@H]3C(=O)C=C4[C@@H]5C[C@@](C)(C(=O)O)CC[C@]5(C)CC[C@@]4(C)[C@]3(C)CC[C@@H]12`, for which the Potency in experiment [12] was 38.5 µM (active). Also, the Potency result in experiment [7], in experiment [8], in experiment [9], in experiment [10] and in [19] was “inactive” throughout.

As for `CCO[Si](OCC)(OCC)OCC`, the Potency entry in experiment [12], in experiment [2], in experiment [13], in experiment [14], in experiment [6] and in experiment [15] was “inactive” each time. The Potency entry in experiment [16], in experiment [7], in experiment [8], in [9], in experiment [10] and in experiment [11] was “inactive” each time. For the same compound, the Potency result in experiment [18] is “inactive”.

In the case of `CCC(CC)(CC(=O)Nc1cccc(/C=C/c2nc(C3CCC3)cs2)c1)C(=O)O`, the Potency result in [12], in experiment [2], in [3], in experiment [4], in experiment [5] and in experiment [14] was “inactive” each time. The Potency entry in experiment [7], in experiment [8], in experiment [9], in experiment [10] and in experiment [18] was “inactive” each time.
